PubChem BioAssay (Tox21)
Records with an inconclusive call do not appear. A call without a number means that no potency is given here. The source made the active and inactive calls. Unless noted, calls come from the whole dose curve; as a rule, active = well fitted curve in the direction sought with a large enough effect in the repeat runs; inconclusive = weak or mixed curves; inactive = no such curve, though single readings can be large; an effect the other way counts as inactive or inconclusive.

Columns and labels:
[1] = qHTS assay to identify small molecule antagonists of the estrogen related receptor (ERR) signaling pathway from Tox21 library - cell viability counter screen (AID 1224834); note: nearly all actives have a fitted effect of over 30% in size; note: potency is the fitted concentration of half-maximal effect
Summary of the method: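 CellTiter-Fluor fluorescence, read after 30 min at 37 C, measures viability of ERR cells. Cells plated at 2,000/well and incubated 6 h before pin-tool compound addition, then exposed 17.5 hours at 37 C.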

[2] = qHTS assay to identify small molecule agonists of the constitutive androstane receptor (CAR) signaling pathway - cell viability counter screen (AID 1224836); note: nearly all actives have a fitted effect of over 45% in size; note: potency is the fitted concentration of half-maximal effect
Summary of the method: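 Cell viability multiplexed with the CAR agonist screen: CellTiter-Fluor fluorescence after 23 hr at 37 C. HepG2-CYP2B6-hCAR cells got compounds at 15 concentrations with PK11195 at 0.75 uM final.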

[3] = qHTS assay to identify small molecule antagonists of the estrogen related receptor signaling pathway with the pleiotropic PPARgamma coactivator (PGC) from Tox21 10K library - cell viability counter screen (AID 1224840; active = well fitted cell-killing curve with a large enough effect in the repeat runs, not every such curve was filed as active; note: nearly all actives have a fitted effect of over 40% in size; note: potency is the fitted concentration of half-maximal effect)
Summary of the method: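 Counter-screen for cytotoxicity: after 17.5 h compound exposure at 37 C, CellTiter-Fluor reagent added to PGC/ERR cells for 30 min and fluorescence read. Cells were seeded at 2,000 per well 6 h before dosing.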

[4] = qHTS assay to identify small molecule agonists of the estrogen related receptor signaling pathway with the pleiotropic PPARgamma coactivator (PGC) from Tox21 10K library (AID 1224842); note: nearly all actives have a fitted effect of over 15% in size; note: potency is the fitted concentration of half-maximal effect
Summary of the method: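 Luminescence from One-Glo (30 min, room temperature) measured after PGC/ERR cells had 18 h at 37 C with pinned compound (23 nL in DMSO). Cells had been seeded at 2,000 per well and pre-incubated 6 h.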

[5] = target: Nuclear receptor subfamily 1 group I member 3 (Homo sapiens) (UniProt Q14994); assay: qHTS assay to identify small molecule antagonists of the constitutive androstane receptor (CAR) signaling pathway (AID 1224838);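 note: HepG2 cells stably expressing hCAR with CYP2B6 luciferase reporter stimulated by CITCO; nearly all actives have a fitted effect of over 40% in size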; note: potency is the fitted concentration of half-maximal effect
Sequence of Nuclear receptor subfamily 1 group I member 3 (Homo sapiens) (Q14994 whole entry, looked up): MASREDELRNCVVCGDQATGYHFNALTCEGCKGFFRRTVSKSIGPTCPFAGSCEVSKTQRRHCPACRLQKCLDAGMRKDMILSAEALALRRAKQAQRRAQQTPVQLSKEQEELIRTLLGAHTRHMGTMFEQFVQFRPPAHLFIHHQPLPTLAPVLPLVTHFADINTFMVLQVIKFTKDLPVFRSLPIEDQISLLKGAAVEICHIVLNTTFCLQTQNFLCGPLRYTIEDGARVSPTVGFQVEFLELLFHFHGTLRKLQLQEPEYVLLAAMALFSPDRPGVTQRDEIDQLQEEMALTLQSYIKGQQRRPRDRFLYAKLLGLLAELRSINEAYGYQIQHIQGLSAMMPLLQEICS
Summary of the method: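 Antagonism measured as luciferase signal (ONE-Glo, 30 min, room temperature) in CAR-stimulated cells: HepG2-CYP2B6-hCAR double-stable line exposed 24 hr at 37 C to compound in a 15-point series plus 50 nM CITCO.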

[6] = target: Luciferin 4-monooxygenase (Photinus pyralis) (UniProt P08659); assay: qHTS assay to identify small molecule inhibitors of firefly luciferase (AID 1224835); note: nearly all actives have a fitted effect of over 25% in size; note: potency is the fitted concentration of half-maximal effect
Sequence of Luciferin 4-monooxygenase (Photinus pyralis) (P08659 whole entry, looked up): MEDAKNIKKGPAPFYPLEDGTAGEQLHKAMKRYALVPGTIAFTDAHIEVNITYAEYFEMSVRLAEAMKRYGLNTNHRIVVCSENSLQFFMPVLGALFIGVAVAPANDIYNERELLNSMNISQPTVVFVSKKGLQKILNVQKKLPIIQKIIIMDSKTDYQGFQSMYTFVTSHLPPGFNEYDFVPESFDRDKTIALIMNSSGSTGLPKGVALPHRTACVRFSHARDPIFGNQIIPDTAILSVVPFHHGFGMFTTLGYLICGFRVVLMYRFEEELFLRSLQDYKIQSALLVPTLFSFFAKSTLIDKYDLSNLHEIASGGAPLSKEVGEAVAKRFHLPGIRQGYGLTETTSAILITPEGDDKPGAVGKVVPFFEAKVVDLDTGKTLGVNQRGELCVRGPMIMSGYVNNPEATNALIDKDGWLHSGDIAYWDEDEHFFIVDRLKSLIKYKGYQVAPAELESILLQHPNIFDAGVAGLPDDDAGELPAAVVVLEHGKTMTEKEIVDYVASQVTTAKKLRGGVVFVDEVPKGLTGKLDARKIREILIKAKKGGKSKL
Summary of the method: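 Inhibition of purified Photinus luciferase is measured by luminescence. Substrate levels (D-luciferin, ATP) sit at their KM values. Each compound is tested in a concentration series.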

[7] = qHTS assay to identify small molecule antagonists of the constitutive androstane receptor (CAR) signaling pathway - cell viability counter screen (AID 1224837); note: series mostly up to about 92 µM; nearly all actives have a fitted effect of over 45% in size
Summary of the method: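 Cytotoxicity counter-screen: CellTiter-Fluor fluorescence after 23 h compound exposure (15-point qHTS) in double-stable HepG2-CYP2B6-hCAR cells, with 50 nM CITCO added.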

[8] = target: Nuclear receptor subfamily 1 group I member 3 (Homo sapiens) (UniProt Q14994); assay: qHTS assay to identify small molecule agonists of the constitutive androstane receptor (CAR) signaling pathway (AID 1224839); note: nearly all actives have a fitted effect of over 15% in size; note: potency is the fitted concentration of half-maximal effect
Summary of the method: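 Luminescent ONE-Glo read-out after 24 hr, 37 C exposure of double-stable HepG2-CYP2B6-hCAR reporter cells to a 15-point compound series, in the presence of 0.75 uM PK11195 (final).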

[9] = qHTS assay to identify small molecule antagonists of the estrogen related receptor signaling pathway with the pleiotropic PPARgamma coactivator (PGC) from Tox21 10K library (AID 1224841; call rule not given here; note: actives are mostly falling curves and most rising ones were filed inactive; nearly all actives have a fitted effect of over 50% in size; note: potency is the fitted concentration of half-maximal effect)
Summary of the method: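 Luminescence (One-Glo, 30 min at room temperature) after 18 h compound treatment at 37 C of PGC/ERR reporter cells plated at 2,000 cells/well and settled 6 h beforehand.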

SMILES | Potency [1] | Potency [2] | Potency [3] | Potency [4] | Potency [5] | Potency [6] | Potency [7] | Potency [8] | Potency [9]
CC1=Nc2ccc3ccccc3c2C1(C)C | inactive | inactive | inactive | inactive |  |  |  |  | 
CCn1cc(C(=O)O)c(=O)c2cc(F)c(N3CCNCC3)cc21 | inactive | inactive | inactive |  |  |  |  |  | 
Nc1nc2ccc([N+](=O)[O-])cc2s1 |  |  |  |  | inactive |  |  |  | 
C/C=C\C/C=C/CCCCCCCCOC(C)=O |  | inactive | inactive | inactive | inactive | inactive | inactive | inactive | 
COC(=O)[C@H]1[C@H]2C[C@@H]3c4[nH]c5cc(OC)ccc5c4CCN3C[C@H]2C[C@@H](OC(=O)/C=C/c2ccc(O)c(OC)c2)[C@@H]1OC |  | inactive | inactive | inactive | inactive |  | inactive | inactive | 
OC[C@H]1O[C@@H](n2cnc3c(=S)nc[nH]c32)[C@H](O)[C@@H]1O |  |  | inactive | inactive | 1.88 µM (active) |  |  | inactive | inactive
O=Cc1c2ccccc2c(Cl)c2ccccc12 |  | inactive |  | inactive |  | inactive | inactive |  | 
COc1ccccc1N1CCN(CC(O)COc2cccc3ccccc23)CC1 (centres undefined) |  | inactive | inactive |  | inactive | inactive |  | inactive | 
O=[N+]([O-])c1ccc(Nc2ccc(Nc3ccccc3)c(S(=O)(=O)O)c2)c([N+](=O)[O-])c1 |  |  | inactive |  | inactive | inactive | inactive | inactive | 
CC(=O)Nc1cc(S(=O)(=O)O)cc2cc(S(=O)(=O)O)c(N=Nc3ccccc3)c(O)c12 | 24.3 µM (active) | 30.6 µM (active) | 27.3 µM (active) | inactive | inactive |  |  | inactive | 
CN(C(=O)CN(CCO)CC(=O)N(C)C(C)(C)Cc1ccccc1)C(C)(C)Cc1ccccc1 |  | inactive | inactive | inactive | inactive | inactive | inactive | inactive | inactive
COc1cc(N)c(Cl)cc1C(=O)NC1CCN(CCCOc2ccc(F)cc2)CC1OC (centres undefined) |  | inactive |  | inactive |  | inactive |  |  | 
CC[C@]1(O)C[C@H]2CN(CCc3c([nH]c4ccccc34)[C@@](C(=O)OC)(c3cc4c(cc3OC)N(C=O)[C@H]3[C@@](O)(C(=O)OC)[C@H](OC(C)=O)[C@]5(CC)C=CCN6CC[C@]43[C@@H]65)C2)C1 |  |  |  |  | 0.211 µM (active) | inactive |  | inactive | 
CCOC(=O)[C@H](CCc1ccccc1)N[C@@H](C)C(=O)N(CC(=O)O)C1Cc2ccccc2C1 |  | inactive | inactive |  |  |  | inactive |  | 
NC1[C@H]2CN(c3nc4c(cc3F)c(=O)c(C(=O)O)cn4-c3ccc(F)cc3F)C[C@@H]12 (some centres undefined) |  | inactive | inactive |  | inactive |  |  |  | inactive
C[C@@H](CN(C)C)CN1c2ccccc2Sc2ccccc21 | 26.6 µM (active) |  | inactive | inactive | inactive |  |  |  | inactive
O=[N+]([O-])c1ccc(O/N=C/c2cc(Br)c(O)c(Br)c2)c([N+](=O)[O-])c1 | 30.5 µM (active) |  | 48.3 µM (active) |  | inactive |  |  |  | 
Oc1ccc(Cl)c2cccnc12 |  |  | inactive | inactive |  | inactive |  |  | 4.73 µM (active)
COC(=O)C1=C(C)NC(C)=C(C(=O)O[C@@H]2CCCN(Cc3ccccc3)C2)[C@@H]1c1cccc([N+](=O)[O-])c1 |  | inactive | inactive | inactive | inactive | inactive |  | inactive | 
O=C1Cc2ccccc2N1c1c(Cl)cccc1Cl |  | inactive | inactive | inactive | inactive | inactive | inactive | 30.6 µM (active) | inactive
COc1ccccc1NC(=O)c1cc2ccccc2cc1O |  | inactive | inactive | inactive | inactive | 17.8 µM (active) | inactive | 17.2 µM (active) | 15.4 µM (active)
CCOc1ccc(Cc2nccc3cc(OCC)c(OCC)cc23)cc1OCC |  | inactive | inactive |  | inactive | inactive |  | inactive | 
Oc1cccc(O)c1O |  |  | inactive | 8.56 µM (active) | inactive | inactive | inactive | inactive | inactive
CN1CC(=O)N2[C@H](c3ccc4c(c3)OCO4)c3[nH]c4ccccc4c3C[C@@H]2C1=O |  | inactive | inactive |  | inactive | inactive | inactive | inactive | 
COc1cc(C(=O)NCCCCCC(=O)O)cc(OC)c1OC |  | inactive | inactive | inactive | inactive | inactive | inactive | inactive | inactive
O=c1c(O)c(-c2ccc(O)cc2)oc2cc(O)cc(O)c12 |  | inactive | inactive | inactive | inactive |  | inactive | 36.8 µM (active) | inactive
